Experimental findings from PubChem BioAssay (NCI) are described below.

Molecules are shown by their SMILES. Compounds without any hit were thinned out: in the full panel of roughly 79,000, 15% have a hit. A number with no mark means an inactive call. Calls of active or inactive are those of the source. Rule as the data show it: active = growth inhibition above about 70%; inactive = the rest.

The nature of assay [1]: NCI Yeast Anticancer Drug Screen. Data for the rad50 strain (AID 155).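 Also: 0% = growth of vehicle-only cultures of the same strain.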 The settings on record: S. cerevisiae rad50 strain growth inhibition, active compounds read high. In outline:
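Relative growth inhibition (compound vs vehicle) was measured in yeast with a defined repair-gene alteration.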

Assay [2] in a line: NCI Yeast Anticancer Drug Screen. Data for the mec2-1 strain (AID 157). The settings on record: S. cerevisiae mec2-1 strain, active compounds read high. A digest of the protocol: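 Each compound was tested on mec2-1 yeast, a strain altered in DNA damage repair or cell cycle control. Growth inhibition is reported relative to vehicle.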
Assay [3] is described as follows: NCI Yeast Anticancer Drug Screen. Data for the sgs1 mgt1 strain (AID 161).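 Also: 0% = growth of cultures given vehicle only.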 The settings on record: S. cerevisiae sgs1 mgt1 strain, active compounds read high. In outline: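 Read-out: growth inhibition vs vehicle controls. Cells: mutant yeast strain deficient in DNA damage repair.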
A short description of assay [4]: NCI Yeast Anticancer Drug Screen. Data for the cln2 rad14 strain (AID 165).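 Also: 0% = growth equal to vehicle treated cultures.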 The settings on record: S. cerevisiae cln2 rad14 strain, active compounds read high. A digest of the protocol: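 Test compounds were added to cln2 rad14 yeast cultures; inhibition of growth was then determined by comparison with vehicle treatment.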
A short description of assay [5]: NCI Yeast Anticancer Drug Screen. Data for the bub3 strain (AID 167). The note with it: S. cerevisiae bub3 mutant strain, active compounds read high. A digest of the protocol:
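Screening used yeast with an engineered genetic alteration affecting cell cycle control. Compound-exposed cultures were compared with vehicle cultures, and reduced growth was taken as inhibition.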

Assay [6] is described as follows: NCI Yeast Anticancer Drug Screen. Data for the mlh1 rad18 strain (AID 175). The note with it: S. cerevisiae mlh1 rad18 strain growth inhibition, active compounds read high. A digest of the protocol:
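Inhibition values reflect reduced growth of mutant yeast versus vehicle-treated controls following compound exposure; the mutations affect DNA damage repair.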

[7] abbreviates: at 5.0 µM (retest, dose inferred, filed as 0.5).
The mark [8] stands for this setting: at 50.0 µM (retest, dose inferred, filed as 5.0).

As for `O=C(Nc1ccccc1)c1ccc(Cl)cc1Cl`, the growth inhibition in assay [1] (setting [7]) was -15%; in assay [1] (setting [8]), -21%; in assay [1] (at 50.0 µM), 1.35%; in assay [2] (setting [7]), -9%; in assay [2] (setting [8]), -4%; in assay [2] (at 50.0 µM), 1.85%. In addition, the growth inhibition in assay [3] (setting [7]) was -2%; in assay [3] (setting [8]), 7%; in assay [3] (at 50.0 µM), -3.15%; in assay [4] (setting [7]), 31%; in assay [4] (setting [8]), -50%; in assay [4] (at 50.0 µM), -7.95%. Further, the growth inhibition in assay [5] (setting [7]) was 4%; in assay [5] (setting [8]), -34%; in assay [5] (at 50.0 µM), 8.75%; in assay [6] (setting [7]), -6%; in assay [6] (setting [8]), -8%; in assay [6] (at 50.0 µM) it was 8.05%.
With `CC(CN(CC(=O)O)CC(=O)O)N(CC(=O)O)CC(=O)O.[Cl][Pd][Cl]` (configuration not stated), the growth inhibition was 27% in assay [1] (setting [7]); 89% (active) in assay [1] (setting [8]); 88.3% (active) in assay [1] (at 50.0 µM); 7% in assay [2] (setting [7]); 87% (active) in assay [2] (setting [8]); 91.5% (active) in assay [2] (at 50.0 µM). For the same compound, the growth inhibition was 40% in assay [3] (setting [7]); 92% (active) in assay [3] (setting [8]); 82% (active) in assay [3] (at 50.0 µM); 14% in assay [4] (setting [7]); 81% (active) in assay [4] (setting [8]); 57.2% in assay [4] (at 50.0 µM). The growth inhibition in assay [5] (setting [7]) is 22%; in assay [5] (setting [8]) it was 91% (active); in assay [5] (at 50.0 µM) it was 86.4% (active); in assay [6] (setting [7]), 30%; in assay [6] (setting [8]), 83% (active); in assay [6] (at 50.0 µM) it was 90.7% (active).
In the case of `C[N+](C)=c1ccc2nc3c(cc(NCCCNc4cc5oc6cc(=[N+](C)C)ccc-6nc5c5ccccc45)c4ccccc43)oc-2c1`, the growth inhibition in assay [1] (setting [7]) is -28%; in assay [1] (setting [8]), 79% (active); in assay [1] (at 50.0 µM), 75.8% (active); in assay [2] (setting [7]), -7%; in assay [2] (setting [8]) it was 80% (active); in assay [2] (at 50.0 µM), 51%. Further, the growth inhibition in assay [3] (setting [7]) was -15%; in assay [3] (setting [8]) it was 70% (active); in assay [3] (at 50.0 µM), 67.5%; in assay [4] (setting [7]) it was -29%; in assay [4] (setting [8]) it was 53%; in assay [4] (at 50.0 µM), 39.5%. For the same compound, the growth inhibition is -18% in assay [5] (setting [7]); 72% (active) in assay [5] (setting [8]); 64% in assay [5] (at 50.0 µM); -15% in assay [6] (setting [7]); 74% (active) in assay [6] (setting [8]); 65.1% in assay [6] (at 50.0 µM).
Consider `O=c1oc2cc(N=Cc3ccc4c(c3)OCO4)ccc2c2ccccc12`, for which the growth inhibition was -3% in assay [1] (setting [7]); 39% in assay [1] (setting [8]); 80.7% (active) in assay [1] (at 50.0 µM); 1% in assay [2] (setting [7]); 24% in assay [2] (setting [8]); 8.65% in assay [2] (at 50.0 µM). Moreover, the growth inhibition is -7% in assay [3] (setting [7]); 4% in assay [3] (setting [8]); 0.25% in assay [3] (at 50.0 µM); -17% in assay [4] (setting [7]); 8% in assay [4] (setting [8]); 1.2% in assay [4] (at 50.0 µM). Further, the growth inhibition is -4% in assay [5] (setting [7]); 5% in assay [5] (setting [8]); 25.6% in assay [5] (at 50.0 µM); 2% in assay [6] (setting [7]); 42% in assay [6] (setting [8]); 24.9% in assay [6] (at 50.0 µM).
On to `C(=N\Nc1ccc2ccccc2n1)/c1ccccn1.CC(=O)[O-].CC(=O)[O-].[Zn+2]`, for which the growth inhibition is -4% in assay [1] (setting [7]); 2% in assay [1] (setting [8]); 16.7% in assay [1] (at 50.0 µM); 2% in assay [2] (setting [7]); -2% in assay [2] (setting [8]); 39.3% in assay [2] (at 50.0 µM). Moreover, the growth inhibition was -3% in assay [3] (setting [7]); -3% in assay [3] (setting [8]); 84.3% (active) in assay [3] (at 50.0 µM); -3% in assay [4] (setting [7]); 0% in assay [4] (setting [8]); -19.6% in assay [4] (at 50.0 µM). Besides, the growth inhibition in assay [5] (setting [7]) is -1%; in assay [5] (setting [8]), -1%; in assay [5] (at 50.0 µM) it was 18.3%; in assay [6] (setting [7]) it was 2%; in assay [6] (setting [8]), 0%; in assay [6] (at 50.0 µM), 57.4%.
As to `CC/C(=C(\CC)c1ccc(O)c(CN(C)C)c1)c1ccc(OC)cc1`, the growth inhibition is 9% in assay [1] (setting [7]); 87% (active) in assay [1] (setting [8]); 98.5% (active) in assay [1] (at 50.0 µM); 9% in assay [2] (setting [7]); 84% (active) in assay [2] (setting [8]); 86.3% (active) in assay [2] (at 50.0 µM). In addition, the growth inhibition in assay [3] (setting [7]) was 12%; in assay [3] (setting [8]), 99% (active); in assay [3] (at 50.0 µM) it was 99.6% (active); in assay [4] (setting [7]), 0%; in assay [4] (setting [8]) it was 98% (active); in assay [4] (at 50.0 µM), 97.8% (active). Besides, the growth inhibition was -28% in assay [5] (setting [7]); 95% (active) in assay [5] (setting [8]); 94.8% (active) in assay [5] (at 50.0 µM); 3% in assay [6] (setting [7]); 98% (active) in assay [6] (setting [8]); 98.6% (active) in assay [6] (at 50.0 µM).
On to `Clc1cc(Cl)c(NN=C(c2ccccc2)c2ccccc2)c(Cl)c1`, for which the growth inhibition in assay [1] (setting [7]) is 37%; in assay [1] (setting [8]) it was 97% (active); in assay [1] (at 50.0 µM), 99.5% (active); in assay [2] (setting [7]), 39%; in assay [2] (setting [8]) it was 97% (active); in assay [2] (at 50.0 µM) it was 99.2% (active). In addition, the growth inhibition is 57% in assay [3] (setting [7]); 98% (active) in assay [3] (setting [8]); 99.7% (active) in assay [3] (at 50.0 µM); 43% in assay [4] (setting [7]); 97% (active) in assay [4] (setting [8]); 99.4% (active) in assay [4] (at 50.0 µM). Moreover, the growth inhibition in assay [5] (setting [7]) is 87% (active); in assay [5] (setting [8]), 98% (active); in assay [5] (at 50.0 µM), 58.5%; in assay [6] (setting [7]), 72% (active); in assay [6] (setting [8]) it was 98% (active); in assay [6] (at 50.0 µM), 99.5% (active).
Take `CCC[CH2][Sn]([CH2]CCC)([O]C(=O)c1c(F)cccc1F)[O]C(=O)c1c(F)cccc1F`: the growth inhibition in assay [1] (setting [7]) was 80% (active); in assay [1] (setting [8]) it was 80% (active); in assay [1] (at 50.0 µM), 88.8% (active); in assay [2] (setting [7]) it was 66%; in assay [2] (setting [8]) it was 66%; in assay [2] (at 50.0 µM), 89.7% (active). The growth inhibition is 80% (active) in assay [3] (setting [7]); 80% (active) in assay [3] (setting [8]); 87.3% (active) in assay [3] (at 50.0 µM); 70% (active) in assay [4] (setting [7]); 70% (active) in assay [4] (setting [8]); 86.9% (active) in assay [4] (at 50.0 µM). For the same compound, the growth inhibition in assay [5] (setting [7]) is 72% (active); in assay [5] (setting [8]), 72% (active); in assay [5] (at 50.0 µM) it was 83.6% (active); in assay [6] (setting [7]), 73% (active); in assay [6] (setting [8]) it was 73% (active); in assay [6] (at 50.0 µM) it was 84% (active).
`CCC1(c2ccc(N3C(=O)c4ccccc4C3=O)cc2)CCC(=O)NC1=O` (configuration not stated): the growth inhibition in assay [1] (setting [7]) is 1%; in assay [1] (setting [8]), -3%; in assay [1] (at 50.0 µM), -5.4%; in assay [2] (setting [7]), -36%; in assay [2] (setting [8]), -24%; in assay [2] (at 50.0 µM) it was -13.2%. Also, the growth inhibition in assay [3] (setting [7]) is -20%; in assay [3] (setting [8]), 5%; in assay [3] (at 50.0 µM) it was 86.3% (active); in assay [4] (setting [7]), -17%; in assay [4] (setting [8]), 3%; in assay [4] (at 50.0 µM), 9.4%. Moreover, the growth inhibition in assay [5] (setting [7]) is -17%; in assay [5] (setting [8]), -19%; in assay [5] (at 50.0 µM) it was -8.6%; in assay [6] (setting [7]), -27%; in assay [6] (setting [8]), -25%; in assay [6] (at 50.0 µM), 5.4%.
